Many of the other results were omitted from the sample, so hits are more common in it than they were.
RBX1-CUL1 inh – inhibitors of human ROC1-CUL1 ubiquitin ligase activity. P62877+Q13616. in vitro K48 di-Ub FRET, acceptor:donor ratio, 45 min. inhibition, % at 10 µM. actives 0.6% (n = 140,000). AID 1347404; in the data active means inhibition above about 25%
Starred values were filed as active, the others as inactive.

SMILES	RBX1-CUL1 inh
Cc1ccccc1CCN1CCCC(CN(C)C(=O)c2ccncc2)C1 (configuration not stated)	-1
FC(F)(Cl)Oc1ccc(NC(=S)NCCc2ccccc2)cc1	-9
O=C1NN(c2ccc(Cl)c(Cl)c2)C(=O)/C1=C/c1cccc(OC(=O)c2cccs2)c1	15
O=C(Nc1cccc(NC(=O)c2ccccc2Cl)c1)c1cc2ccccc2o1	-2
O=S1(=O)NC(Nc2nncs2)C2CCCCC21 (configuration not stated)	2
CN(Cc1cccnc1)C(=O)c1coc(COc2cccc(C(F)(F)F)c2)n1	-14
O=C1/C(=C\c2cccc(F)c2)SC(=S)N1c1cccc(C(F)(F)F)c1	-1
Cc1cccc(C)c1NC(=O)CN1C(=O)S/C(=C\c2cccn2-c2cccc(C(=O)O)c2)C1=O	-3
COc1cc(/C=C2/C(=O)N(c3ccc(S(=O)(=O)O)cc3)N=C2C)ccc1OC(=O)c1cccs1	56*
COc1cccc(Oc2nc3c(c(=O)n(C)c(=O)n3C)n2Cc2ccc(F)cc2)c1	9
CC(C)C(=O)Nc1ccc(Cl)cc1	0
CCN1C2=C(C(=O)CCC2)C(c2cc(Cl)ccc2OCC(=O)O)C2=C1CCCC2=O	11
O=C(Cc1cccc2ccccc12)Nc1ccccc1C(=O)Nc1ccccc1	2
COC(=O)c1ccc(C(=O)OC)c(NC(=O)Cc2ccc(Br)cc2)c1	4
CNC(=S)Nc1ccc(C)cc1	4
CC1=NN(c2ccc(C)c(C)c2)C(=O)/C1=C\c1ccc(-c2ccc(S(=O)(=O)c3nccs3)cc2)o1	11
COc1ccc(CC2(CCC(=O)NCC(C)c3ccccc3)CCC(=O)N2)c2ccccc12 (configuration not stated)	0
COc1cc2c(c(OC)c1)C(=O)C2	3
O=C(CSc1nc(-c2ccccc2)cs1)NC1=NN(c2ccccc2)C(=O)C1	-16
N#Cc1c(-c2ccccc2)cc(-c2ccccc2)n(S(=O)(=O)c2ccccc2)c1=O	-9
Nc1c(C=C2C=C(Cl)C(=O)C(Cl)=C2)c(=O)nc2sc(C34CC5CC(CC(C5)C3)C4)nn12	76*
CCC(COC(=O)COc1ccc(Cl)cc1Cl)N1C(=O)c2ccccc2C1=O (configuration not stated)	-7
COc1ccc(/C=C2\C(=O)NN(c3cccc(Cl)c3)C2=O)cc1	8
CNC(=O)CSc1nc(-c2ccccc2)cs1	-5
CCCN1CCC(NC(=O)CC(C)(C)C)CC1	7
SMILES	RBX1-CUL1 inh
CCOc1cc(/C=C2\N=C(c3ccccc3)OC2=O)ccc1OCc1ccc(Cl)cc1	-3
COc1ccc(S(=O)(=O)Nc2ccc(-c3cn4ccsc4n3)cc2)cc1	97*
O=C(COc1ccccc1-c1ccnn1-c1ccccc1)N/N=C/c1coc2ccc(Cl)cc2c1=O	60*
CN(C)CCN(C)Cc1ccccc1Sc1ccc2c(c1)OCO2	2
C=CCN1C(=O)C(=O)N(c2ccccc2)C1=S	-3
COc1ccccc1N1CCN(C2CCCN(Cc3ncc[nH]3)C2)CC1 (configuration not stated)	6
O=C(N=C(Cc1cccs1)C(=O)N1CCCCCC1)c1ccccc1	-3
Cc1ccccc1NC(=O)CN1C(=O)S/C(=C\c2ccc(-c3cccc(C(=O)O)c3C)o2)C1=O	11
CCCCCOc1ccc(C2C(C(=O)c3cc4ccccc4o3)C(=O)C(=O)N2c2nc(C)c(C(C)=O)s2)cc1OC (configuration not stated)	1
COc1cc(OC)cc([C@@H]2[C@@H](C(=O)c3ccccc3)N3c4ccccc4C=C[C@@H]3C2(C#N)C#N)c1	3
OC(C#CC12CC3CC(CC(C3)C1)C2)c1ccccn1 (configuration not stated)	12
Cn1c2cccc3cccc(c32)[n+]2nc3c(cc12)c1cccc2cccc3c21	95*
COc1ccc(CCNC(=S)Nc2c(Cl)cncc2Cl)cc1OC	6
CN=C1CC=CC=C(C(=O)/C=C/c2ccc(C(F)(F)F)cc2)C1=O	-1
COc1cc(/C=C2/SC(=S)N(CC(=O)O)C2=O)ccc1OC(=O)c1ccc(C)cc1	93*
COc1ccc(C2C(C#N)C(=N)SC(=N)C2C#N)cc1OC (configuration not stated)	1
CCN1N=C(C)Cn2c1nc1c2c(=O)n(C)c(=O)n1C	-11
CCOC(=O)C1C(C)=NC2=C(C(=O)CC(c3ccc(OC)c(OC)c3)C2)C1c1c(F)cccc1Cl (configuration not stated)	1
COc1ccccc1Sc1ccccc1C#N	9
CCOC(=O)c1c(C)sc(-c2c(-c3ccc(OC)c(F)c3)[nH]c3c2c(=O)[nH]c(=O)n3C)c1O	32*
CC1=NN(c2ccccc2)C(=O)/C1=C(\C)c1ccc(-c2ccccc2)cc1	-11
Cn1c(=O)c2nc(C(=O)O)c(=O)[nH]c2n(C)c1=O	8
CCOC(=O)C1=C(C)N(Cc2ccccc2)C(=O)NC1c1ccc(Br)cc1 (configuration not stated)	1
CCOC(=O)c1cc(CN2CCCCC2)ccc1O	4
COc1ccc(CN2CCCCCCC2)cc1OCC(O)CN1CCN(C)CC1 (configuration not stated)	-8
SMILES	RBX1-CUL1 inh
Cc1c(Cl)cccc1N1C(=O)/C(=C/c2cc(C)n(-c3ccc(C#N)cc3)c2C)C(=O)NC1=S	4
O=C(Oc1cccc(OC(=O)c2ccccc2Cl)c1)c1ccccc1Cl	-10
CC1=NN(c2ccccc2)C(=O)C1C(c1ccc(Cl)cc1)C1C(=O)N(c2ccccc2)N=C1C (configuration not stated)	61*
NS(=O)(=O)c1ccc(-c2ccc(/C=C3\C(=O)NC(=S)N(c4cccc5ccccc45)C3=O)o2)cc1	5
CC(=O)c1cc(CN2CCC(n3nccc3NC(=O)C3CCCC3)CC2)cs1	-3
COc1cc(/C=C2\C(=O)NN(c3ccccc3)C2=O)cc(Cl)c1OCc1ccc(C)cc1	39*
CCCCN(C)c1ccc(NC(C)=O)cc1	-9
Cc1ccc(C(=O)Nc2cccc([N+](=O)[O-])c2)c2ccccc12	-12
Cc1ccc2c(c1)C(=O)/C(=C/c1cccs1)CO2	73*
Cc1[nH][nH]c(=O)c1C(c1ccccc1I)c1c(C)[nH][nH]c1=O	-5
CCOC(=O)c1c(NC(=O)c2ccc(C)cc2)sc2c1CCCCC2	-1
CCOC(=O)c1cccc(NC(=O)C(C)CC)c1 (configuration not stated)	-12
Cc1ccccc1OCC(=O)NC(C)C(=O)N/N=C\c1ccc2c(c1)n(C)c(=O)n2C (configuration not stated)	9
CNc1ncnc(Sc2c(Br)c(=O)n(C)c(=O)n2C)c1N	81*
CC1(C)CC(=O)C2C=C(c3nc(-c4ccc(F)cc4)cs3)C(=O)N=C2C1 (configuration not stated)	-2
O=C(CSc1nc2sc3c(c2c(=O)n1-c1ccccc1)CCCC3)Nc1ccc(SC(F)F)cc1	0
Cc1oc(-c2ccc(NC(=O)Cc3ccccc3)cc2)nc1CNC(=O)CCC(C)C	-1
COc1cc(/C=C2\C(=O)NN(c3ccccc3)C2=O)cc(Br)c1OC(=O)C12CC3CC(CC(C3)C1)C2	27*
CN(C)c1cnn(CC(=O)NCc2cnc3ccccc3c2)c(=O)c1	-5
O=C1NN(c2ccc(Cl)cc2)C(=O)/C1=C/c1ccc(Cl)cc1	46*
O=C(Cc1ccsc1)NCC1Cc2cccc(-c3ncccn3)c2O1 (configuration not stated)	-1

Assay outcomes as filed in PubChem.
